Screens from PubChem.
This excerpt belongs to a sample that is enriched for hits.
Dicer inh: inhibitors of Dicer pre-microRNA processing, primary screen, biochemical, cat-ELCCA, chemiluminescence | Endoribonuclease Dicer (Homo sapiens), Q9UPY3 | actives 6% (n = 47,000) | cat-ELCCA pre-miR-21 Dicer processing; hits give high values | z-score at 25 µM; in the data active = z-score above about 3, passing the limit was not always enough;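 note: higher signal means more uncleaved substrate so more Dicer inhibition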
Each line names hits and unclear results; the compound was inactive in the other large screens.

COc1ccc(C2c3c(oc4ccccc4c3=O)C(=O)N2c2ccccn2)cc1OC (stereo not given)	none
O=S(=O)(c1ccc(Oc2ccccc2)nc1)N1CCCC1c1ccc(F)cc1 (stereo not given)	none
Brc1c(-c2ccccc2)nc2ccccn12	none
CCSC1=C(C#N)C(=O)NC(c2ccc(N(C)C)cc2)S1 (stereo not given)	none
CCCCn1c(NCc2ccco2)nc2ccccc21	none
Cc1c(CCN2CCOCC2)c(N2CCOCC2)n2c(nc3ccccc32)c1C#N	none
COc1cc2c(cc1OC)C(c1ccc(F)cc1)C1=C(CC(C)(C)CC1=O)N2 (stereo not given)	none
CCOC(=O)c1c(N(C)S(C)(=O)=O)sc(C)c1C	Dicer inh 3.6
O=c1[nH]cnc2c1cnn2-c1ccc(F)cc1	none
OCc1nc2ccccc2n1Cc1ccccc1Cl	none
O=C(NC(=O)c1ccc(Oc2ccc(Cl)cc2)c([N+](=O)[O-])c1)Nc1ccccc1C(F)(F)F	none
CN(C)CCN1C(=O)C(O)=C(C(=O)c2ccco2)C1c1ccco1 (stereo not given)	none
COc1ccc(C(=O)CC2(O)C(=O)Nc3ccc(Cl)cc32)cc1 (stereo not given)	none
COc1ccccc1OCc1nc2c3c4c(sc3ncn2n1)CCCCC4	none
C=CCN/C(SC)=C(\C#N)S(=O)(=O)c1ccc(Cl)cc1	none
C=CCOC(=O)c1sc(N2C(=O)c3oc4ccccc4c(=O)c3C2c2ccc(F)cc2)nc1C (stereo not given)	none
COC(=O)Cc1ccc(N2C(=O)c3cccnc3C2=O)cc1	none
COCCOc1cc(C)nc(N2CCOCC2)n1	none
Cc1nc2c(cnn2-c2ccccc2)c(=O)n1/N=C/c1ccc(Cl)cc1	Dicer inh 3.2
COc1cc(C2C(C#N)=C(N)Oc3c2ccc2ccccc32)cc(Br)c1O (stereo not given)	Dicer inh 3.3
Nc1nc2ccc(Cc3nc4ccccc4o3)cc2s1	none
CC1(C)CC(=O)C=C(Nc2ccc(F)cc2)C1	none
CC(C)(C)C(=O)NNC(=O)CSc1nc2cc(Cl)ccc2s1	none
CC1=C(C(=O)OCCc2ccccc2)C(c2ccc(C)o2)C2=C(CC(c3cccs3)CC2=O)N1 (stereo not given)	none
COc1ccc(C(=O)/C=C/Sc2nccc(C)n2)cc1	none
COc1ccc(C(C)=O)cc1CSCC(=O)Nc1ccc(Cl)cc1	none
CSc1ccc(/C=C(\C#N)S(=O)(=O)c2ccc(Cl)cc2Cl)s1	none
COc1ccc(O)c(C2=NN3C(C2)c2cccc(OC)c2OC3c2ccc(F)cc2)c1 (stereo not given)	none
CS(=O)(=O)N1N=C(c2ccco2)CC1c1cn(-c2ccccc2)nc1-c1cccs1 (stereo not given)	none
O=C(c1ccc(Cl)cc1)c1c(O)cc(-c2ccc(Cl)cc2)oc1=O	none
CN=C(C)/C(C(=O)OC)=C(/O)c1c([N+](=O)[O-])c(C)nn1C	none
C=C(C)c1cccc(C(C)(C)NC(=O)NCc2ccc(Cl)cc2)c1	none
Cc1ccc(-c2nnc3c4ccccc4c(C)nn23)cc1S(=O)(=O)N1CCCC1	Dicer inh 3.2
CCOC(=O)C1=C(C)N=C2SC(C)C(=O)N2C1c1ccccc1Cl (stereo not given)	none
CCOc1ccc(C2C(C(=O)OCCOC)=C(C)NC3=C2C(=O)CCC3)cc1OC (stereo not given)	none
CCOC(=O)C1=C(O)C(=O)N(C2CCCCC2)C1	none
CSC1=N/C(=C\c2c(C)nn(-c3ccccc3)c2Cl)C(=O)S1	none
CC(C)Sc1sc(C(=O)O)c(-c2ccc(Cl)cc2)c1C#N	Dicer inh 4.1
O=C1C2C3c4ccccc4C(c4ccccc43)C2C(=O)N1c1ccccc1 (stereo not given)	none
COc1ccc(C2NN=C(c3ccccc3OCc3ccccc3)C2O)cc1 (stereo not given)	none
CCCc1n(CC(O)COc2cccc(OC)c2)c2ccccc2[n+]1C (stereo not given)	none
Cn1c(CSCC(=O)Nc2ccccc2)nnc1SCC(=O)Nc1cccc(Cl)c1	none
CCSc1ccsc1C1C(C#N)=C(N)N(c2cccnc2)C2=C1C(=O)CC(c1ccccc1)C2 (stereo not given)	none
CN(C)c1ccc(/C=N/NC(=O)c2ccncc2)c(Cl)c1	none
Cc1cc(NC(=O)c2nc3ncccn3n2)no1	none
COc1ccc(C2Nc3cccc4cccc(c34)N2)cc1Br	Dicer inh 4.9
COc1ccccc1NS(=O)(=O)c1sc2ccc(Cl)cc2c1C	Dicer inh 3.28
COC(=O)C1=C(C)NC2=C(C(=O)CC(c3ccccc3)C2)C1c1ccccc1F (stereo not given)	none
CCNC(=O)c1cccc2c1-c1ccccc1C2=O	none
Cc1ccc(S(=O)(=O)N2CCC(CC3CCN(S(=O)(=O)c4ccc(C)cc4)CC3)CC2)cc1	none
COC(=O)C1=C(C)NC2=C(C(=O)CCC2)C1c1ccc(Br)cc1 (stereo not given)	none
Cc1ccc(C(=O)/C=C/S/C=C/C(=O)c2ccc(C)cc2)cc1	none
C/C(COc1ccc(Cl)cc1Cl)=N\OC(=O)c1cccc(C)c1	none
COc1ccc(C2CC(=O)C3=C(C2)Nc2ccccc2NC3c2ccc(F)c(Br)c2)cc1 (stereo not given)	Dicer inh 5.2
Cc1cc(C)c2nc(Nc3nc(C)cc(C)n3)nc(C)c2c1	Dicer inh 3.3
COc1ccc(OCC(O)CNS(=O)(=O)c2cc(Cl)sc2Cl)cc1 (stereo not given)	none
